High-throughput results as filed in PubChem.
Compounds with a hit are over-represented: about 1.1% of the library has one in this group of screens.
PKA-R1A activ: activates the PKA-R1A holoenzyme complex; P00514+P68181; PKA-R1A dissociation, Cy5-IP20 fluorescence polarization; scaled: DMSO 0%, 113 µM cGMP 100%; hit rate 0.083% among 340,000; activation, % at 11.4 µM;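 active means percent activation above the mean of all tested compounds plus 3 SD, cut at about 19% in these data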;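 further: higher means more PKAc released from R1A so a rise in polarization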
PKA-R2B activ: activates the human PKA-R2B holoenzyme complex | activation, % at 11.4 µM | PKA-R2B holoenzyme dissociation, Cy5-IP20 fluorescence polarization; R2B truncated from residue 108, S112A mutant; 0% DMSO only, 100% 113 µM cGMP | hit rate 0.079% among 340,000 | P22694+P31323;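 active means activation above a cutoff set at the mean over all compounds plus 3 SD, cut at about 18% in these data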;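 further: higher means more holoenzyme dissociation and a rise in polarization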
Target sequence (P31323 whole entry, looked up, other chains not shown, the tested form may be a part): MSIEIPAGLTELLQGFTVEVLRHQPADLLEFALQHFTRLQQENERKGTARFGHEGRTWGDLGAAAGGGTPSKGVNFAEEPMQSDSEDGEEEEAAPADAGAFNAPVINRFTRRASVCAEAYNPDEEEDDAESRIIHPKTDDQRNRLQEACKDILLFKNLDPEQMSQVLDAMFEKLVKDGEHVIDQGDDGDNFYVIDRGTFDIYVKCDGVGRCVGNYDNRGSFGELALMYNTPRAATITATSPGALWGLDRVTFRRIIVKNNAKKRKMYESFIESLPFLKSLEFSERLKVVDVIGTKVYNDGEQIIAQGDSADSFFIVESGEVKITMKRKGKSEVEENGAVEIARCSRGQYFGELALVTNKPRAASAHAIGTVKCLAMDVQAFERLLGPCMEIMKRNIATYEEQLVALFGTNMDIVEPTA
MsrA inhibitor: bovine MsrA inhibition. hit rate 0.75% among 360,000. AID 651718. inhibition, % at 15.5 µM. purified bovine MsrA, absorbance read-out;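 further: 0% = vehicle wells with enzyme and 100% = reference inhibitor wells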
MsrA act: activators of bovine methionine sulfoxide reductase A | purified bovine MsrA, absorbance read-out | activation, % at 10.6 µM | hit rate 0.3% among 360,000 | AID 602163; in the data active means activation above about 7.5%;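 further: 0% = vehicle and 100% = reference activator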
MsrA conf: bovine MsrA inhibition, confirmed. shares compounds with MsrA inhibitor. purified bovine MsrA, absorbance read-out. inhibition, % at 15.5 µM. hit rate 41% among 2,300;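 further: coupled to thioredoxin reductase with NADPH and selenocystamine and DMSO as substrate; 0% = vehicle only and 100% = full effect of reference inhibitor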
An asterisk follows results filed as active. Unless noted, no stated cut-off is given here; in the data, active means inhibition above about 4.5%; inactive means the rest.

For Cc1nn(-c2ccccc2)c(N)c1N=Nc1ccccc1 the results were PKA-R1A activ 5.9, PKA-R2B activ -2.6, MsrA inhibitor 5.3*, MsrA act -6.5 and MsrA conf 1.6.
Screening COc1cc2c(cc1OC)[N+]([O-])=C(c1ccccc1)C2=O returned MsrA inhibitor -0.9.
Screening Cc1c(C(=O)N(C)C)sc2nc(-c3ccccn3)[nH]c(=O)c12 returned PKA-R1A activ -5.3, PKA-R2B activ -11.0, MsrA inhibitor 5.8*, MsrA act -5.6 and MsrA conf 3.1.
For COc1ccc(-c2cc(=O)c3cccc(CC(=O)O)c3o2)cc1 the results were MsrA inhibitor 5.0* and MsrA conf 4.6*.
Cc1cc(Nc2cccc(C(F)(F)F)c2)cc(=O)n1-c1cccc(C(F)(F)F)c1 was read as MsrA inhibitor 0.8.
Cc1nn2c(=O)cc(CSc3ccccc3NC(=O)c3ccccc3F)nc2s1 was read as PKA-R1A activ 9.0, PKA-R2B activ -5.0, MsrA inhibitor 4.7*, MsrA act -4.9 and MsrA conf 3.0.
For COc1ccc(OC)c2c1sc(=NC(=O)c1ccco1)n2C the results were PKA-R1A activ 2.3, PKA-R2B activ -7.2, MsrA inhibitor 3.4 and MsrA act -2.2.
`Cc1cc(C(=O)N/N=C/c2ccc[nH]2)no1` gave PKA-R1A activ -1.6, PKA-R2B activ 0.0, MsrA inhibitor 4.5 and MsrA act -9.0.
Screening COc1ccc(NS(=O)(=O)c2cccc(C(=O)NN=Cc3cc(Br)c(O)c(Br)c3)c2)cc1 returned PKA-R1A activ -9.3, PKA-R2B activ -1.9, MsrA inhibitor 5.7*, MsrA act -5.8 and MsrA conf 4.9*.
For Nc1ccc(-c2nc3c(Cl)cc(N)cc3[nH]2)cc1 the results were PKA-R1A activ -7.8, PKA-R2B activ 1.9, MsrA inhibitor 5.2*, MsrA act -5.3 and MsrA conf 4.1.
For CCn1c(CNC(=O)c2ccccc2Br)nnc1SCC(=O)NC1=NCCS1 the results were PKA-R1A activ 2.4, PKA-R2B activ 0.7, MsrA inhibitor 6.5*, MsrA act -1.9 and MsrA conf 0.9.
For COc1cc(/C=N/NC(=O)c2ccc3c(c2)OCCO3)cc(Br)c1O the results were PKA-R1A activ 3.4, PKA-R2B activ 2.4, MsrA inhibitor 5.2*, MsrA act -4.8 and MsrA conf 5.3*.
`Cc1nn2c(=O)cc(CSc3ccccc3NC(=O)c3ccccc3)nc2s1` gave PKA-R1A activ -3.3, PKA-R2B activ -1.0, MsrA inhibitor 17.3*, MsrA act 2.3 and MsrA conf 13.1*.
Screening O=S(=O)(c1ccc2c(c1)OCCO2)N1CCC(c2nc3ccc(Cl)cc3[nH]2)CC1 returned PKA-R1A activ -6.5, PKA-R2B activ 13.6, MsrA inhibitor -0.4 and MsrA act -11.0.
For CN(C)c1ccc(/C=N/Nc2ccc(-n3ccnc3)nn2)cc1 the results were PKA-R1A activ -7.1, PKA-R2B activ -6.5, MsrA inhibitor 6.0*, MsrA act -6.9 and MsrA conf 2.9.
`CCn1c(=NC(=O)c2ccco2)sc2cccc(F)c21` gave PKA-R1A activ -10.1, PKA-R2B activ -5.7, MsrA inhibitor 4.9*, MsrA act -3.2 and MsrA conf 3.6.
Screening CC(C)[C@H](NC(=O)C1CCCC1)C(=O)N1CCC[C@H]1C(=O)NCCc1ccccc1Cl returned MsrA inhibitor -0.6.
`CCCCCCCCN1C(=O)[C@@H](CC(=O)NCc2ccc(OC)c(OC)c2)C[C@@]2(C(=O)OC)C1=C[C@H](C1CCCC1)O[C@@H]2C` gave MsrA inhibitor 0.1.
For CC(=O)Nc1ccc(NC(=O)/C=C/c2ccc3c(c2)OCO3)cc1 the results were PKA-R1A activ 0.3, PKA-R2B activ 4.3, MsrA inhibitor 5.5*, MsrA act -4.7 and MsrA conf 4.3.
For COc1cc(/C=N/NC(=O)c2cc(-c3ccccc3Cl)nc3ccccc23)cc(OC)c1O the results were PKA-R1A activ -8.6, PKA-R2B activ 3.1, MsrA inhibitor 2.3 and MsrA act -4.2.
`CCOC(=O)c1cccc(S(=O)(=O)N(CCO)Cc2cc3cc(OC)ccc3[nH]c2=O)c1` gave PKA-R1A activ -0.1, PKA-R2B activ -2.2 and MsrA act -4.5.
For CCN(CC(=O)NCc1ccc(F)cc1)C(=O)c1ccc(Cl)cc1 the results were PKA-R1A activ 9.2, PKA-R2B activ -2.2, MsrA inhibitor 0.8 and MsrA act -0.8.
Screening CN(C(=O)c1ccc(NC(=O)Cc2cccc(NC(=O)C3CCN(C(=O)CCc4ccccc4)CC3)c2)cc1)C1CCCC1 returned PKA-R1A activ 14.7, PKA-R2B activ -9.3, MsrA inhibitor 1.2 and MsrA act -5.1.
Screening COC(=O)C1=C(C)N(Cc2ccccc2C(F)(F)F)C(=NCc2cc(OC)c(OC)c(OC)c2)NC1CCc1ccccc1 (centres undefined) returned MsrA inhibitor -0.7.
O=C(Nc1ccccc1)c1cc2ccccc2c(=O)s1 was read as PKA-R1A activ -1.4, PKA-R2B activ 1.1, MsrA inhibitor 0.3 and MsrA act -12.8.
CN1CCCCC(NC(=O)CSc2ccccc2)C1=O (centres undefined) was read as MsrA inhibitor 0.4.
N#C/C(=C(/O)COC(=O)c1cccnc1Cl)c1nc2ccccc2[nH]1 was read as PKA-R1A activ 15.4, PKA-R2B activ -4.5, MsrA inhibitor 4.7*, MsrA act -2.1 and MsrA conf 1.4.
Screening FC(F)(F)c1ccc(N=Cc2sc(N3CCOCC3)nc2-c2ccccc2)cc1 returned PKA-R1A activ -6.2, PKA-R2B activ -9.1, MsrA inhibitor 17.9*, MsrA act -2.4 and MsrA conf 17.4*.
For O=C(O)CC1SC(N/N=C/c2ccc(Br)cc2)NC1=O (centres undefined) the results were PKA-R1A activ -8.0, PKA-R2B activ 1.5, MsrA inhibitor 4.9*, MsrA act -5.5 and MsrA conf 2.3.
CC(=NCc1cccnc1)C1=C(O)c2ccccc2C1=O was read as PKA-R1A activ -1.2, PKA-R2B activ 0.5, MsrA inhibitor 4.9*, MsrA act -4.3 and MsrA conf 3.0.
Nc1ccc2nc(-c3ccccc3)[nH]c2c1 was read as PKA-R1A activ -8.7, PKA-R2B activ 0.8, MsrA inhibitor 3.3 and MsrA act -3.4.
`CCCN(CCC)Cc1c(C(=O)N/N=C/c2ccc(C)o2)nnn1-c1nonc1N` gave PKA-R1A activ 6.6, PKA-R2B activ 4.3, MsrA inhibitor 0.9 and MsrA act -2.1.
Screening Nc1ccc(-c2nc3ncccc3o2)c(O)c1 returned PKA-R1A activ 4.2, PKA-R2B activ -1.3, MsrA inhibitor 9.8*, MsrA act -7.2 and MsrA conf 7.2*.
For COc1ccc(CCNC(=O)C(=O)NCC2OCCN2S(=O)(=O)c2ccc3c(c2)OCCO3)cc1 (centres undefined) the results were PKA-R1A activ -5.2, PKA-R2B activ -6.7, MsrA inhibitor 0.1 and MsrA act -4.2.
